From PubChem
HIV RNase H inh-1: inhibitors of HIV-1 reverse transcriptase RNase H. RT-RNase H RNA/DNA duplex cleavage, fluorescence. P04585. 1.9% of 65,000 active. inhibition, % at 10 µM; in the data active = inhibition above about 50%
HIV RNase H inh-2: confirmation of HIV-1 reverse transcriptase RNase H inhibitors | shares compounds with HIV RNase H inh-1 | Recombinant RT RNase H, fluorescent RNA/DNA duplex cleavage | inhibition, % at 10 µM | 39% of 1,000 active | AID 651; in the data active = inhibition above about 48%; inconclusive = no clear call, values can overlap the other calls
Numbers stand for hits; . = inactive; ? = inconclusive. Many of the other results were omitted from the sample, so hits are more common in it than they were.

SMILES	HIV RNase H inh-1	others
COC(=O)Nc1sc2c(c1C(=O)NCc1ccco1)CCCC2	.
COc1ccc(N2C(=O)C3CCCN3C2c2cccc(C)c2)cc1Cl (centres undefined)	.
COc1ccc(OC)c(NC(=O)CSc2nnc(Cn3c(=O)sc4ccccc43)n2C)c1	.
c1cc(Nc2ncnc3sccc23)cc(-c2nnc3n2CCCCC3)c1	.
CC1(C)Cc2c(sc3nc(SCC#N)n(C4CCCCC4)c(=O)c23)CO1	.
O=C(COC(=O)C1COc2ccccc2O1)NC(=O)NC1CCCC1 (centres undefined)	.
COc1ccc(C(=O)Nc2ccccc2C(=O)NCc2ccco2)cc1OC	.
COc1ccc(-c2c3c(=O)n(C)c(=O)n(C)c3cn2C2CCCCC2)cc1	.
CC(NC(=O)CNC(=O)OCc1ccccc1)C(=O)N1CC(O)CC1C(=O)OCc1ccccc1 (centres undefined)	66	HIV RNase H inh-2=.
COc1ccc(-c2[nH]ncc2-c2cnn(-c3ccccc3)c2)c(O)c1	.
N#Cc1nc(-c2cccs2)oc1N1CCN(Cc2ccccc2)CC1	.
COCCOc1ccc(C(F)(F)F)cc1Nc1nc2ccccc2o1	56	HIV RNase H inh-2=.
CSc1nnc(-c2ccccc2)o1	.
Cc1ccnc(NC(=O)COC(=O)C2COc3ccccc3O2)n1 (centres undefined)	.
CCCc1nnc(SCc2ccc(OC)cc2)n1N	.
CC12C(=O)N(c3nccs3)C(=O)C1C1C=CC2C1 (centres undefined)	.
Cn1c(=O)n(CCc2ccccc2)c(=O)c2c1nc1n2CCCN1c1ccc(F)cc1	.
COc1c(F)c(F)c(C(=O)Nc2ccc(NC(=O)c3ccco3)cc2)c(F)c1F	.
CCOC(=O)c1c(N)sc(C(=O)N2CCCC2)c1C	.
CCn1cc(C(=O)O)c(=O)c2cnc(N3CCN(C(=O)Nc4cccc5ccccc45)CC3)nc21	.
CCCCCCn1c(SCCCC)nc2c1c(=O)[nH]c(=O)n2C	.
CCc1nnc(NC(=O)C(C)Sc2ccccc2)s1 (centres undefined)	.
Cc1ccc(S(=O)(=O)N(CC(=O)NCc2ccco2)Cc2ccccc2F)cc1	.
Cc1cc(=O)[nH]c(SCC(=O)NCc2ccco2)n1	.
CCC(=O)N1CCc2cc(S(=O)(=O)N3CCN(c4ccccn4)CC3)ccc21	.
SMILES	HIV RNase H inh-1	others
Cc1ccc(-c2nnn(CC(=O)N(CC(=O)NC3CCCCC3)c3cnc4ccccc4c3)n2)o1	.
c1ccc(CSc2nncn2-c2ccccn2)cc1	.
O=C(CCN1C(=O)C2C3C=CC(C3)C2C1=O)NC1CCCc2ccccc21 (centres undefined)	.
CCN(C(=O)c1cccc(F)c1)c1ccccc1C	.
Cc1ccc2c(c1)-c1c(cnn1CC(=O)Nc1ccccc1N1CCN(C)CC1)CO2	.
O=C(CSc1nnc(-c2ccccc2)o1)OCc1ccccc1	.
Cc1nc2ccccn2c1/C(O)=C1\C(=O)C(=O)N(CCCN(C)C)C1c1ccc(Cl)cc1 (centres undefined)	.
COc1ccc(-c2nc3c(c(=O)n(C)c(=O)n3C)n2CC2CC(c3ccccc3)=NO2)cc1OC (centres undefined)	.
CC(=O)c1cccc(NC(=O)Nc2ccc3c(c2)N(C)C(=O)CS3)c1	.
Cc1ccc(NC(=O)CSc2n[nH]c(-c3ccncc3)n2)cc1C	.
Cc1ccc(OCCOCCn2ccnc2)c(Br)c1	.
CC(=O)Nc1nc(CC(C)C)cc(-c2ccco2)c1C#N	.
CC1=C(C)NC(=S)SC1	55	HIV RNase H inh-2=.
COc1ccc(-c2cc(C(=O)Nc3cc(OC)c(OC)c(OC)c3)no2)cc1OC	80	HIV RNase H inh-2=.
CC(C)Oc1ccc(C2CC(=O)NC3=C2C(=O)CCC3)cc1 (centres undefined)	.
CC1CCN(C(=O)CSc2ccc3nnc(-c4ccc(F)cc4)n3n2)CC1	.
O=C1C(c2ccncc2)N(CCC2=CCCCC2)C(=O)CN1C1CCCCC1 (centres undefined)	.
COc1ccccc1C1CC(=O)NC(SCC(=O)Nc2ccccc2)=C1C#N (centres undefined)	.
Cc1ccc(C(=O)CSc2nc3cc(S(=O)(=O)N4CCOCC4)ccc3o2)cc1	72	HIV RNase H inh-2=.
O=C(Nc1ccccc1)c1ccc2nc(-c3ccco3)c(-c3ccco3)nc2c1	100	HIV RNase H inh-2=.
CCCc1cc(C(=O)Nc2sc3c(c2C(=O)OCC)CCCC3)no1	.
COC(=O)c1ccc(CC(=O)c2c(C)cc(O)cc2O)o1	.
O=C(Nc1ccc(-c2nc3ccccc3[nH]2)cc1)c1ccco1	.
Cc1ccc(C)c(N(CC(=O)NC2CCCCC2)C(=O)CCC(=O)Nc2ccccn2)c1	.
Cc1ccc(S(=O)(=O)N2CCN(C(=O)CSc3nc4ccccc4o3)C2)cc1	.
SMILES	HIV RNase H inh-1	others
CS(=O)(=O)NCc1nnc(SCC(=O)NC2CCCCC2)n1-c1ccc(F)cc1	.
CCC(C)c1ccc(O)c(N)c1 (centres undefined)	60	HIV RNase H inh-2=.
O=C1CC(Sc2ncccn2)C(=O)N1c1ccccc1C(F)(F)F (centres undefined)	70	HIV RNase H inh-2=.
COc1ccccc1-c1nc2s/c(=C\c3cccs3)c(=O)n2n1	.
O=c1c2[nH]c3ccccc3c2ncn1CCN1CCCCC1	77.9	HIV RNase H inh-2=.
Cn1c(=O)c(=O)n(C)c2cc(S(=O)(=O)N3CCN(c4cccc(C(F)(F)F)c4)CC3)ccc21	.
O=C(CNC(=O)c1ccc(Cl)cc1)NCCCn1ccnc1	.
Cc1nc(N2CCN(C(=O)c3ccc(Cl)cc3)CC2)c(C#N)c2c1COC(C)(C)C2	.
CCOc1cc(C(=O)CSc2nnc(CNc3ccc(Cl)cc3)o2)ccc1NC(=O)CC	67	HIV RNase H inh-2=.
O=c1c2ccccc2n2cnnc2n1-c1ccccc1	.
COc1ccc(OC)c(NC(=O)c2cc(-c3ccc(C)cc3O)n[nH]2)c1	76	HIV RNase H inh-2=.
N#Cc1c(N)nc(SCC(=O)NC2CCCCC2)c(C#N)c1-c1ccc(Cl)cc1	82	HIV RNase H inh-2=59
COC(=O)c1ccc(C2CC(=O)NC3=C2C(=O)CCC3)cc1 (centres undefined)	91.5	HIV RNase H inh-2=.
Cc1ccc(Cn2c(N3CCCCCC3)nc3c2c(=O)[nH]c(=O)n3C)cc1	.
Cc1cccc(NC(=O)CSc2nnc(-c3ccncc3)n2C)c1	.
CCn1nnnc1SCC(=O)N(C1CCCCC1)C1CCCCC1	.
Cc1ccc(Cn2c(SCC(C)C)nc3c2c(=O)[nH]c(=O)n3C)cc1	87	HIV RNase H inh-2=58
COc1ccc2c(c1)N(C)C(=O)CC(c1ccccc1)=N2	.
COCCCNC(CC(=O)Nc1ccc(N(C)C)cc1)C(=O)O (centres undefined)	.
Cc1cc(NC(=O)CSc2nnc(-c3ccncc3)n2N)ccc1Br	52.2	HIV RNase H inh-2=.
CC(C)CNC(=O)c1c(N)n(/N=C/c2cccnc2)c2nc3ccccc3nc12	.
Nn1c(SCC(=O)Nc2ccccc2)nnc1-c1cccnc1	.
Cn1cccc1Cc1nnc(SCC(=O)Nc2ccc3c(c2)OCCO3)n1CCc1ccccc1	.
CC1(C)Cc2c(sc3nc(SCC(=O)NCc4ccco4)n(-c4ccccc4)c(=O)c23)CS1	.
COC(=O)c1ccc(N2CCOCC2)c(NC(=O)Nc2cccc(OC)c2)c1	87	HIV RNase H inh-2=.
SMILES	HIV RNase H inh-1	others
O=C(Nc1ncc2c(n1)CC(c1ccco1)CC2=O)c1ccccc1 (centres undefined)	.
O=C(Cn1nc(Cc2ccncc2)c2ccccc2c1=O)N1CCc2ccccc2C1	.
COc1ccc(C(=O)Nn2cnc3scc(-c4cccs4)c3c2=O)c(O)c1	.
Cc1nnc(NC(=O)C2CCCO2)s1 (centres undefined)	.
C=CCc1c(C)c(C#N)c2nc3ccccc3n2c1N1CCN(C)CC1	.
CCOc1cc(C2CC(=O)NC(SCC)=C2C#N)ccc1O (centres undefined)	.
O=C(NCc1ccc2c(c1)OCO2)C1CCCN(S(=O)(=O)c2cccnc2)C1 (centres undefined)	.
Clc1ccc(COn2nnc3ccccc32)c(Cl)c1	.
CCOC(=O)CSc1nc(C2CC2)nc2ccccc12	.
